Shown are actives, neighbours in structure and some others; about 2.5% of the full set was active somewhere.
EWS-Fli block – inhibitors of EWS/Fli oncoprotein transcriptional activity | hit rate 0.67% among 350,000 | A673 NR0B1-luciferase reporter, viability-normalised | inhibition, % at 12.6 µM | AID 651661;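 active = mean inhibition of at least 50% after viability correction, with every replicate also passing that limit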;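 note: firefly luciferase signal divided by Alamar Blue viability fluorescence both relative to DMSO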
GAA850 FXN act – activators of GAA850 frataxin (FXN) promoter; HEK293 lucGAA850 FXN promoter luciferase reporter, 24 h; percent of 10 µM SAHA response; activation, % at 6 µM; hit rate 0.56% among 360,000;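 active = activation above the average of all compounds screened plus 3 SD, cutoff fixed separately per campaign, cut at about 7.5% in these data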
PAX8 reporter – inhibitors of PAX8 transcriptional activity in RMG-I cells; RMG-I TPO-luciferase reporter, SteadyGlo, 24 h; inhibition, % at 12.6 µM; hit rate 1.2% among 360,000;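 active = mean replicate inhibition at least 60% with every replicate also reaching 60%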;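 note: luciferase light reporting Pax8 driven TPO promoter activity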
Env fusion inh – blocks HIV Env-driven cell-cell fusion. hit rate 1.1% among 360,000. HeLa-JRFL Env/CEM21 cell fusion, luciferase. AID 651610. inhibition, % at 12.3 µM;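 active = mean replicate inhibition score of at least 50 and every replicate individually at or above 50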
CFTR F508del cor – correctors of CFTR F508del function in bronchial epithelial cells; CFBE cells, YFP halide quenching; stimulated with forskolin plus potentiator P3; % fluorescence drop versus neutral controls; activity (quench increase), % at 7.58 µM; hit rate 0.36% among 350,000; AID 720511;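 active = mean added fluorescence quench of at least 8% versus neutral control, with both replicates also reaching 8%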;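 note: cells transiently co-express mutant CFTR-F508del with the halide-sensitive YFP; corrector assay measuring rescue of mutant channel to the surface after 24 h compound exposure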
Large screens that a line does not name were inactive; ! = not active in a repeat.

Cc1ccc(-c2nc(-c3ccccc3)no2)cc1	none (no result: EWS-Fli block, PAX8 reporter, Env fusion inh, CFTR F508del cor)
Cn1cc(/C=C/C(=O)c2ccccc2)c2ccccc21	none
COc1ccc(OC)c(NC(=O)C2CCN(c3cc(-c4ccccc4)nc4ncnn34)CC2)c1	none (no result: EWS-Fli block, PAX8 reporter, CFTR F508del cor)
O=C(C[C@H]1CC[C@@H]2[C@H](COC[C@@H](O)CN2Cc2ccc(Oc3ccccc3)cc2)O1)N1CCc2ccccc2C1	none (no result: GAA850 FXN act)
O=C(Nc1ccc2c(c1)OCO2)N[C@H]1CC[C@@H](CCNC(=O)C2CCOCC2)O[C@H]1CO	none (no result: GAA850 FXN act, PAX8 reporter)
CC(C)(C)C1CCc2onc(C(=O)NCc3ccc(F)cc3)c2C1 (stereo not drawn)	Env fusion inh 76.1 (no result: EWS-Fli block, PAX8 reporter, CFTR F508del cor)
CCNc1oc(-c2cccc3ccccc23)nc1C#N	none (no result: EWS-Fli block, PAX8 reporter, Env fusion inh, CFTR F508del cor)
COc1ccccc1CNc1nc(Nc2cccc(-c3cnco3)c2)c2sccc2n1	PAX8 reporter 74
O=C(Cn1c(=O)oc2ccccc21)Nc1nnc(N2CCCCCC2)s1	none
CCn1c(SCC(=O)NCC2CCCO2)nc2c([nH]c3ccccc32)c1=O (stereo not drawn)	none (no result: EWS-Fli block)
CCN(CC)CCn1c2ccccc2c2nc3ccccc3nc21	CFTR F508del cor 24.2
Cc1cccc(C(=O)OCC(=O)NCc2ccco2)c1	Env fusion inh 65.9
C=CC[C@H](CC(=O)N[C@H](CO)Cc1ccccc1)C(=O)N[C@H](COC(=O)[C@@H](CC=C)Cc1ccc(F)cc1)Cc1c[nH]c2ccccc12	none (no result: EWS-Fli block, PAX8 reporter, Env fusion inh, CFTR F508del cor)
CN=C1S/C(=C\c2ccc(O)c(Br)c2)C(=O)N1C	none
C/C=C/c1ccc([C@H]2[C@@H](CO)N(Cc3ccccn3)[C@@H]2CNC(C)=O)cc1	none (no result: GAA850 FXN act, Env fusion inh)
O=C(NCCCNCc1ccccc1)c1ccncc1	none (no result: EWS-Fli block, PAX8 reporter, CFTR F508del cor)
O=C(Nc1ccc2c(c1)[C@H]1C[C@H](CC(=O)N3CCc4ccccc4C3)O[C@@H](CO)[C@H]1O2)Nc1ccccc1F	none (no result: GAA850 FXN act)
CCN1[C@@H]2Cn3c(ccc(-c4ccccc4OC)c3=O)[C@H]1[C@@H](C(=O)N[C@@H](C)c1ccccc1)[C@@H]2CO	none (no result: GAA850 FXN act, PAX8 reporter, Env fusion inh, CFTR F508del cor)
O=[N+]([O-])c1cc(Cl)ccc1Sc1cccc2cccnc12	none (no result: PAX8 reporter, Env fusion inh)
COCc1c(C#N)c(NCc2cc(OC)c(OC)c(OC)c2)nc(C)c1[N+](=O)[O-]	Env fusion inh 57
CC(C)C#Cc1ccc([C@@H]2[C@H](C#N)N(C(=O)CN(C)C)[C@H]2CO)cc1	none (no result: GAA850 FXN act)
Cc1ccccc1-c1ccc([C@@H]2[C@H](CO)N3CCCCN(C(=O)Nc4cccc(F)c4)C[C@@H]23)cc1	EWS-Fli block 61, PAX8 reporter 108 (no result: GAA850 FXN act, Env fusion inh)
Cc1ccc(S(=O)(=O)Nc2ccc3c(c2)C(=O)N([C@@H](C)CO)C[C@H](C)[C@@H](CN(C)C(=O)Nc2cccc4ccccc24)OCCCC[C@H](C)O3)cc1	PAX8 reporter 70.2 (no result: GAA850 FXN act)
COCC(=O)N(C)C[C@@H]1Oc2cc(C#C[C@H](C)O)ccc2S(=O)(=O)N([C@H](C)CO)C[C@@H]1C	none (no result: GAA850 FXN act, PAX8 reporter)
CCS(=O)(=O)N[C@@H]1C=C[C@@H](CC(=O)NCc2ccc(F)cc2)O[C@H]1CO	none (no result: GAA850 FXN act)
Cc1ccc(NC(=O)c2c(C)noc2C)cc1S(=O)(=O)N1CCOCC1	CFTR F508del cor 9.9 (no result: PAX8 reporter)
NC(=S)NN=C1c2cc(OCCN3CCOCC3)ccc2-c2ccc(OCCN3CCOCC3)cc21	EWS-Fli block 63.9
COc1ccccc1S(=O)(=O)N(C)C[C@@H]1OCc2ccccc2-c2c(n(C)c3ccccc23)C(=O)N([C@H](C)CO)C[C@H]1C	none (no result: GAA850 FXN act)
C[C@@H]1CN([C@@H](C)CO)C(=O)c2cc(NC(=O)C3CCCCC3)ccc2O[C@@H](C)CCCCO[C@H]1CN(C)S(=O)(=O)c1cccs1	none (no result: GAA850 FXN act, PAX8 reporter)
CN(C)CC(=O)N[C@H]1CC[C@H](CCn2cc(C3CCCC3)nn2)O[C@H]1CO	none (no result: GAA850 FXN act)
c1ccc(Nc2nc(N3CCCC3)nc(N3CCOCC3)n2)cc1	Env fusion inh 61
C[C@@H]1CCCCO[C@H](CN(C)CC2CCCCC2)[C@H](C)CN([C@@H](C)CO)C(=O)c2cc(NC(=O)Nc3ccc(C(F)(F)F)cc3)ccc2O1	EWS-Fli block 81 (no result: GAA850 FXN act)
COc1cc(NC(=O)c2csc(N)n2)cc(C(=O)Nc2cccc(C(F)(F)F)c2)c1	EWS-Fli block 61, PAX8 reporter 82!, CFTR F508del cor 8.0!
C[C@H](CO)N1C[C@H](C)[C@@H](CN(C)Cc2ccncc2)Oc2ccc(NC(=O)Nc3cccc4ccccc34)cc2CC1=O	PAX8 reporter 66.9 (no result: EWS-Fli block, GAA850 FXN act)
COc1ccc(N2CCN(C(=O)CSc3nnc(-c4cc5ccccc5cc4O)n3C)CC2)cc1	Env fusion inh 77.2 (no result: EWS-Fli block, CFTR F508del cor)
CCCCn1c2ccccc2c2nnc(SCC(=O)NC3=NN=C(c4ccccc4)CS3)nc21	PAX8 reporter 77.2 (no result: GAA850 FXN act)
CCc1c(C)nc2ncnn2c1Nc1ccc(C)cc1	none
Cc1sc2nc(CSCC(=O)Nc3ccc(C(F)(F)F)cc3)[nH]c(=O)c2c1C	Env fusion inh 77.8
CNCCCOc1ccc2c(c1)CCC2	none
C[C@@H]1CN([C@@H](C)CO)C(=O)c2c(c3ccccc3n2C)-c2ccccc2CO[C@H]1CN(C)S(=O)(=O)c1cccc(F)c1	PAX8 reporter 86.8 (no result: GAA850 FXN act)
COc1ccc(OC)c(CC(=O)NC(c2ccccc2)c2ccccc2)c1	none
COc1ccc(-c2ccc(OC)c([C@H]3[C@H]4C=CC[C@@H](C)[C@@H]4C(=O)N3Cc3ccccc3)c2)cc1	none
C[C@H](CO)N1C[C@H](C)[C@@H](CN(C)C(=O)NC2CCCCC2)Oc2cc(C#Cc3ccc(F)cc3)ccc2S1(=O)=O	PAX8 reporter 82.2, CFTR F508del cor 8.5 (no result: GAA850 FXN act)
COc1ccc(CN(C)C[C@@H]2OCCCC[C@@H](C)Oc3ccc(NC(=O)Nc4ccc(C(F)(F)F)cc4)cc3C(=O)N([C@@H](C)CO)C[C@@H]2C)cc1	EWS-Fli block 70, PAX8 reporter 86, Env fusion inh inconclusive (no result: GAA850 FXN act)
O=C(C[C@H]1CC[C@H]2[C@@H](COC[C@H](O)CN2S(=O)(=O)c2cccc(Cl)c2)O1)Nc1ccc(-c2ccccc2)cc1	none (no result: GAA850 FXN act, Env fusion inh)
COc1ccc(Nc2nc(-c3ccccc3)nc3ccccc23)cc1S(=O)(=O)N1CCOCC1	PAX8 reporter 65.1
C[C@H](CO)N1C[C@H](C)[C@H](CN(C)Cc2ccccc2)OCCCC[C@H](C)Oc2ccc(NS(=O)(=O)c3ccc(Cl)cc3)cc2C1=O	PAX8 reporter 66 (no result: GAA850 FXN act)
O=C(O)CCC(=O)Nc1ccc(C(=O)OC2CCCCC2)cc1	none (no result: PAX8 reporter, Env fusion inh)
O=C([C@@H]1[C@@H](CO)[C@@H]2Cn3c(ccc(C4=CCCC4)c3=O)[C@H]1N2)N1CCCCC1	none (no result: GAA850 FXN act, PAX8 reporter, Env fusion inh)
CCN(CC)S(=O)(=O)c1ccc(N2CCOCC2)c(NC(=O)c2cc(-c3ccccn3)nc3ccccc23)c1	PAX8 reporter 78
Cc1noc(C)c1NC(=O)N[C@H]1CC[C@H](CCNC(=O)C2CC2)O[C@@H]1CO	none (no result: GAA850 FXN act)
COc1cc(C(=O)NC2CCCc3ccccc32)cc(OC)c1OC (stereo not drawn)	none

High-throughput results deposited in PubChem BioAssay by several laboratories.
